Assay results as given in PubChem BioAssay (Tox21).
Where “and” joins values, the source holds several entries; their conditions need not be identical. Equal entries are not always repeated. Inconclusive results are not listed. Values without a mark were called inactive. Calls of active or inactive are those of the source. Calls follow the shape of the dose curve; as a rule, active = well fitted cell-killing curve with a large enough effect in the repeat runs; inconclusive = weak or mixed curves, or effect the other way; inactive = flat fitted curve, though single readings scatter.

Test: qHTS assay to identify small molecule antagonists of the androgen receptor (AR) signaling pathway using the MDA cell line in the presence of 0.5 nM R1881 - cell viability counter screen (AID 1259242); also: nearly all actives have a fitted effect of over 45% in size
Conditions: MDA-kb2 viability, CellTiter-Fluor protease fluorescence, 16 h; series mostly up to 92.4 µM; viability change, negative = cytotoxic: at the top concentration
Text: U.S. Tox21 Program National Center for Advancing Translational Sciences [NCATS] NIH Chemical Genomics Center [NCGC] U.S. Environmental Protection Agency [EPA] National Institutes of Environmental Health Sciences [NIEHS] National Toxicology Program [NTP] U.S. Food and Drug Administration [FDA] Tox21 Assay Overview: Androgen receptor (AR) is an important member of the nuclear receptor family. Its signaling plays a critical role in AR-dependent prostate cancer and other androgen related diseases. Considerable attention has been given in the past decades to develop methods to study and screen for the environmental chemicals that have the potential to interfere with metabolic homeostasis, reproduction, developmental and behavioral functions. Therefore AR binding assay for screening androgen antagonists can be used to identify potential endocrine disruptors. MDA-kb2 cells (from ATCC, deposited by Wilson et al.) were used to screen for AR inhibitors against Tox21 compound libraries. These cells are human breast carcinoma cells that were stably transfected with a luciferase reporter gene under control of the MMTV promoter that contains response elements for both androgen receptor (AR) and glucocorticoid receptor (GR). The current screening for identification of AR inhibitors against Tox21 libraries used lower concentration of (0.5 nM) R1881 as a stimulator. The cytotoxicity of the Tox21 compound libraries against MDA-kb2 cell line was tested by measuring live-cell protease activity using CellTiter-Fluor assay in the same wells.
Tox21 Assay Protocol Summary: MDA-kb2 cells (cells cultured without CO2) were dispensed at 3,000 cells/well in 4 uL of culture medium into white wall/solid-bottom 1536-well plates (Corning Life Sciences, Corning, NY) using a Multidrop Combi (ThermoFisher Scientific, Waltham, MA) dispenser. After the assay plates were incubated at a 37C and 0% CO2 for 5 hr, 23 nL of compounds dissolved in DMSO, positive controls or DMSO only was transferred to the assay plate by a Pintool station (Kalypsys, San Diego, CA). The transfer of compounds was followed by the addition of 1 uL of 0.5 nM (final concentration) agonist (R1881)/culture medium using a Flying Reagent Dispenser (FRD, Aurora Discovery, San Diego, CA). The plates were incubated at 37C and 0% CO2 for 16 hr. For cytotoxicity assay, 1 uL of CellTiter-Fluor reagent (Promega Corporation, Madison, WI) was added to each well using the FRD and after 30 min incubation at 37C and 0% CO2, The fluorescence intensity was measured using ViewLux plate reader (PerkinElmer, Shelton, CT).
% is scaled to controls: 0 for no effect and ±100 for the full control effect; potency is read from the fitted curve at half-maximal effect.

SMILES | viability change, negative = cytotoxic | Potency
CCCCCOC(=O)CCCC | 3% | 
Oc1cccc(-c2c3nc(c(-c4cccc(O)c4)c4ccc([nH]4)c(-c4cccc(O)c4)c4nc(c(-c5cccc(O)c5)c5ccc2[nH]5)CC4)C=C3)c1 |  | 7.5 µM (active)
CCCCCCCCS(=O)C(C)Cc1ccc2c(c1)OCO2 (stereo not given) | -2.41% | 
CCC(Cl)C(Cl)C(Cl)CC(Cl)C(Cl)C(C)Cl (stereo not given) | -2.5% | 
CCC1=C[C@@H]2CN(C1)Cc1c([nH]c3ccccc13)[C@@](C(=O)OC)(c1cc3c(cc1OC)N(C)[C@H]1[C@@](O)(C(=O)OC)[C@H](OC(C)=O)[C@]4(CC)C=CCN5CC[C@]31[C@@H]54)C2 | -12.7% [at 42.5 µM] | 
CCCC/C=C/CCCCO | 2.24% | 
COC(=O)C1=C(C)NC(C)=C(C(=O)OCCc2ccc(N3CCN(C(c4ccccc4)c4ccccc4)CC3)cc2)C1c1cccc([N+](=O)[O-])c1 (stereo not given) | -0.943% [at 42.5 µM] | 
CN(C)C(=O)C1(N2CCCCC2)CCN(CC[C@@]2(c3ccc(Cl)c(Cl)c3)CN(C(=O)c3ccccc3)CCO2)CC1 |  | 50.9 µM (active)
CCCCCCCCCCn1cc[n+](CCCCCCCCCC)c1C |  | 30.7 µM (active)
COCCCC/C(=N\OCCN)c1ccc(C(F)(F)F)cc1 | -18.2% [at 42.5 µM] | 
CNc1ccc(O)cc1 |  | 61 µM (active)
C=CC(=O)OCC(CO)(COC(=O)C=C)COC(=O)C=C |  | 10.9 µM (active) and 27.3 µM (active)
CSc1cnc(C)cn1 | -1.14% [at 240 µM] | 
O=C(N/N=C/c1ccccc1O)c1ccncc1 | -13.8% [at 42.5 µM] | 
CCCCN1C(=O)[C@@H]([C@H](O)C2CCCCC2)NC(=O)C12CCN(Cc1ccc(Oc3ccc(C(=O)O)cc3)cc1)CC2 | -11.4% | 
CCCCCCCCn1sc(Cl)c(Cl)c1=O |  | 15.4 µM (active)
C[n+]1cc2c3c(ccc2c2ccc4cc5c(cc4c21)OCO5)OCO3 |  | 10.3 µM (active)
O=C(OC[C@H]1O[C@@H](OC(=O)c2cc(O)c(O)c(OC(=O)c3cc(O)c(O)c(O)c3)c2)[C@H](OC(=O)c2cc(O)c(O)c(OC(=O)c3cc(O)c(O)c(O)c3)c2)[C@@H](OC(=O)c2cc(O)c(O)c(OC(=O)c3cc(O)c(O)c(O)c3)c2)[C@@H]1OC(=O)c1cc(O)c(O)c(OC(=O)c2cc(O)c(O)c(O)c2)c1)c1cc(O)c(O)c(OC(=O)c2cc(O)c(O)c(O)c2)c1 | -18.2% [at 19 µM] | 
OCCCCCCCCCCCCBr | -10.1% | 
NNc1nc(-c2ccccc2)cs1 | -11.4% | 

SMILES | viability change, negative = cytotoxic | Potency
Cc1onc(-c2c(Cl)cccc2Cl)c1C(=O)N[C@@H]1C(=O)N2[C@@H]1SC(C)(C)[C@@H]2C(=O)O | 2.97% [at 42.5 µM] | 
O=C(c1ccc(F)cc1)C1CCN(CCn2c(=O)[nH]c3ccccc3c2=O)CC1 | 1.41% [at 42.5 µM] | 
O=C1CCCc2c1cc1ccc3cccc4ccc2c1c34 | -15% | 
COC(=O)c1cc(Cl)ccc1OC | 0.506% [at 42.5 µM] | 
CCOc1ccc2nc3cc(N)ccc3c(N)c2c1 | 7.92% [at 42.5 µM] | 
CCCCN1CCCC[C@H]1C(=O)Nc1c(C)cccc1C | -1.37% [at 42.5 µM] | 
NC(=O)CC[C@@H]1NC(=O)[C@H](Cc2ccccc2)NC(=O)[C@H](Cc2ccc(O)cc2)NC(=O)CCSSC[C@@H](C(=O)N2CCC[C@H]2C(=O)N[C@@H](CCCN=C(N)N)C(=O)NCC(N)=O)NC(=O)[C@H](CC(N)=O)NC1=O | -1.6% [at 42.5 µM] | 
N=C1C=CC(=C(c2ccc(N)cc2)c2ccc(N)cc2)C=C1 |  | 9.69 µM (active)
CN(C)c1ccc(C2(c3ccc(N(C)C)cc3)OC(=O)c3cc(N(C)C)ccc32)cc1 | 0.726% | 
N#CC1(c2ccc(F)cc2)CCC(=O)CC1 | 3.81% [at 42.5 µM] | 
Cc1c(C)c2c(c(C)c1O)CCC(C)(COc1ccc(CC3SC(=O)NC3=O)cc1)O2 (stereo not given) |  | inactive
CC(NN)c1ccccc1 (stereo not given) | -1.49% [at 19 µM] | 
CCCCC(CC)CN=C(N)NC(N)=NCCCCCCN=C(N)NC(N)=NCC(CC)CCCC (stereo not given) |  | 18.8 µM (active)
NNc1nc(-c2ccc([N+](=O)[O-])cc2)cs1 |  | 54.5 µM (active)
O=c1[nH]cnc2nc[nH]c12 | -1.59% [at 42.5 µM] | 
CCN(CC)CCNC(=O)c1c(C)[nH]c(/C=C2\C(=O)Nc3ccc(F)cc32)c1C |  | 29.8 µM (active)
CCN(Cc1cccnc1)C(=O)c1cccc(Cl)c1[C@]1(C)C(=O)N(Cc2ccc(OC)cc2OC)c2ccc(Cl)cc21 | -16.4% | 
Oc1ccc(Cl)cc1Sc1cc(Cl)ccc1O |  | 29.8 µM (active)
CCCCCCCCCCCCCCCS(=O)(=O)Oc1ccccc1 | 6.47% [at 42.5 µM] | 
Clc1ccc2n[nH]nc2c1 | 4.81% | 
